TDP1 block: qHTS Assay for Inhibitors of Tyrosyl-DNA Phosphodiesterase (TDP1); Tyrosyl-DNA phosphodiesterase 1 (Homo sapiens), Q9NUW8; recombinant TDP1, AlphaScreen DNA substrate cleavage; Potency, µM (highest dose often 130 µM), inactives show at the highest dose activity change, negative = inhibition, usual class: inhibitors; hit rate 0.28% among 350,000; note: % is set by controls: 0 for no effect and ±100 for the full control effect; nearly all actives have a fitted effect of over 40% in size
Target sequence (Q9NUW8 whole entry, looked up): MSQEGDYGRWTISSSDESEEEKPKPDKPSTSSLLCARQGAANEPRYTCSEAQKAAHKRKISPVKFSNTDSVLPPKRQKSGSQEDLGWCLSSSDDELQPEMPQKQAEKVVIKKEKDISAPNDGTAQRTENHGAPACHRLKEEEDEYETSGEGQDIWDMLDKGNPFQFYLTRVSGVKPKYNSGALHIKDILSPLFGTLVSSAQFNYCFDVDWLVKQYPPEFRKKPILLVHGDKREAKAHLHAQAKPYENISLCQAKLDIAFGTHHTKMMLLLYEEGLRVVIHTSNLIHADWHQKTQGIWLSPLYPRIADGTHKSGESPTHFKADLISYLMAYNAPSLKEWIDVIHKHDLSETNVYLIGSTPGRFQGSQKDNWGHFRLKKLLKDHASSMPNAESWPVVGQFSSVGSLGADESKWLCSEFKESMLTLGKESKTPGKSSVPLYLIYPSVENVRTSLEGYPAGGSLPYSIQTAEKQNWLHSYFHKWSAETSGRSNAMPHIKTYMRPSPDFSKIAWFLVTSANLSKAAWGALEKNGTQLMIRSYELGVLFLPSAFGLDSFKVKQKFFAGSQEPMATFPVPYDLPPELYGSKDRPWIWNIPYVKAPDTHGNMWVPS
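Enzyme-compound mixtures sat 15 min at room temperature, followed by a 5 min reaction with 15 nM final substrate and 10 min with AlphaScreen beads. Recombinant human Tdp1 was used at 1 nM final.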
ClpP mod: qHTS Assay for Activators of ClpP. ATP-dependent Clp protease proteolytic subunit (Bacillus subtilis (strain 168)), P80244. purified B. subtilis ClpP, FRET peptide cleavage, 20 min. Potency, µM (highest dose often 57.5 µM), without a hit: at the top dose activity change, negative = active. hit rate 1.9% among 340,000; active = well fitted falling curve with a large enough effect; inconclusive = small, poorly fitted or top-dose-only effect; inactive = no such curve, though single readings can be large or run the other way; note: the source files actives as falling curves though it sought activators and does not explain the sign; nearly all actives have a fitted effect of over 65% in size
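Purified B. subtilis ClpP, 10 microg/mL final in Tris/HCl pH8 with KCl, BSA, glycerol and Tween-20, cleaved an Abz/nitrotyrosine-quenched decapeptide. Fluorescence (ex 320, em 430) was read at 0 and 20 min at room temperature. Delta was normalized to 5.8 microM ADEP and DMSO/no-enzyme controls.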
DT40 TDP1 no CPT: qHTS for Inhibitors of human tyrosyl-DNA phosphodiesterase 1 (TDP1): qHTS in cells in absence of CPT. DT40 Tdp1-/- hTDP1 cells, no CPT, ATP luminescence, 48 h. Potency, µM (doses to about 46.2 µM), for inactives: at the top dose activity change, negative = growth inhibition, most hits filed as inhibitors. hit rate 15% among 420,000; note: % is set by controls: 0 for no effect and ±100 for the full control effect; nearly all actives have a fitted effect of over 55% in size
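Compound effects on proliferation are scored in DT40 Tdp1-/-;hTDP1 cells in the absence of CPT. ATP levels (CellTiter-Glo luminescence) are recorded after a ≥48 hr, 37 °C incubation.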
DT40 TDP1 CPT: qHTS for Inhibitors of human tyrosyl-DNA phosphodiesterase 1 (TDP1): qHTS in cells in presence of CPT | chicken DT40 Tdp1-/-;hTDP1 cells + 20 nM CPT, ATP luminescence, 48 h | Potency, µM (highest dose often 46.2 µM), for inactives: at the highest dose activity change, negative = growth inhibition, usual class: inhibitors | hit rate 12% among 420,000; note: % is set by controls: 0 for no effect and ±100 for the full control effect; nearly all actives have a fitted effect of over 55% in size
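Chicken DT40 Tdp1-/- cells complemented with human TDP1, 400 cells/well, exposed to compounds plus 20 nM camptothecin for at least 48 h at 37 C; viability read as ATP content by CellTiter-Glo luminescence.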
Starred values were filed as active, the others as inactive; ? = inconclusive; / = not tested or not shown; [ ] = dose if it differs, or a comment. Only some compounds are listed: those with a hit (about 17% of all), similar ones and a draw of the others. Unless noted, calls come from the whole dose curve; as a rule, active = well fitted curve in the direction sought with a large enough effect; inconclusive = small, poorly fitted or top-dose-only effect, or another doubt; inactive = no such curve, though single readings can be large; an effect the other way counts as inactive or inconclusive. Potency is the fitted concentration of half-maximal effect.

SMILES	TDP1 block	ClpP mod	DT40 TDP1 no CPT	DT40 TDP1 CPT
COc1ccc(O)c(/C=N/NC(=S)NCCc2ccccc2)c1	5%	/	?	?
CN1Cc2c(N)cccc2[C@H](c2ccccc2)C1	11%[21 µM]	/	/	/
O=S(=O)(Nc1ccc2oc3c(c2c1)CCCC3)c1cc(Cl)ccc1Cl	-2%[12.3 µM]	-2%	?	-30%
CCOC(=O)C1CCN(C(=O)CC(C)c2ccccc2)CC1 (stereo not drawn)	-1%	-3%	?	18µM*
Cc1cccc(C)c1-n1nnnc1C(c1ccnc2ccccc12)N(CCC#N)Cc1ccccc1 (stereo not drawn)	/	1%	10µM*	13µM*
O=C(CN1C(=O)NC2(CCOc3ccccc32)C1=O)NCc1ccccc1 (stereo not drawn)	1%	11µM*	4%	0%
O=C(CCc1nnc2n(Cc3ccc(F)cc3)c(=O)c3ccccc3n12)NCCN1CCOCC1	/	-28%	-7%	-30%
CN(C)CCCOC(=O)COc1ccc(Br)cc1	-2%	0%	-5%	-1%
CC1(C)C(=O)Nc2ccccc2N1C(=O)COC(=O)CNS(=O)(=O)c1ccc(Br)cc1Cl	/	2%	-26%	3%
CN(C)c1ccc(CNC(=O)c2sc3ncccc3c2-n2cccc2)cc1	14%	-6%	21µM*	16µM*
COc1ccccc1C1=Nn2c(nnc2C2CCCCC2)SC1	5%	0%	-28%	-30%
Cc1ccc(NC(=O)Cn2nc(C(F)(F)F)c3c2CCCC3)cc1	-4%	-1%	-12%	-23%
COc1cccc(-c2nc(NCc3cccs3)c3ccccc3n2)c1	/	/	-13%	?
CC(C)C(C)/C=C/C(C)C1CCC2C3=CCC4CC(=O)CC[C@@]4(C)C3CC[C@]21C (stereo partly drawn)	5%	/	-17%	3%
CCCn1cc(CN2CCN(Cc3ccc(C)o3)C(CCO)C2)c(C)n1 (stereo not drawn)	/	/	10%	17%
COc1cccc(-c2ccc3c(N)c(C(=O)Nc4ccccc4C)sc3n2)c1	-12%	-11%	23µM*	?
CC(C)C(=O)N1c2ncnn2C2(CCCCC2)[C@@H]2CCCC[C@@H]21	-4%	-4%	10µM*	16µM*
CC(C)Oc1ccc(CNC(=O)c2ccc3c(c2)nc2n3CCCCC2)cc1	5%	-2%	?	?
Clc1ccc(OCCOCCOc2cccc3cccnc23)c(Br)c1	0%	-14%	?	23µM*
CCOC(=O)C1CCN(C(=O)c2ccc3c(=O)n4nc(Nc5ccccc5OC)sc4nc3c2)CC1	/	-2%	21µM*	26µM*
O=C(c1ccccc1)N(Nc1ccccc1)c1ccccc1	-9%	/	?	-8%
COc1ccccc1NC(=O)C(=O)NCC(c1ccc2c(c1)OCO2)N1CCOCC1 (stereo not drawn)	1%	-1%	?	?
N#CC1=C(N)N2C(=C(C#N)C1c1ccc(Br)cc1)Nc1ccccc12 (stereo not drawn)	3%	?	3.3µM*	6.5µM*
O=C(Nc1ccc(Cl)cc1)C(Cl)C(=O)c1ccccc1 (stereo not drawn)	-4%	1%	13µM*	9.2µM*
O=C(NCC(c1cccs1)N1CCOCC1)c1cnc(Cl)c(Cl)c1 (stereo not drawn)	1%	-6%	?	?
SMILES	TDP1 block	ClpP mod	DT40 TDP1 no CPT	DT40 TDP1 CPT
O=C(CSc1nc2c([nH]c3ccccc32)c(=O)n1-c1ccc(Cl)cc1)NC1CCCCC1	4%	-1%	15µM*	10µM*
Cc1cc(C(=O)C(=O)N(C)C)c(C)n1-c1ccc(Cl)cc1	4%	/	18µM*	?
COc1ccccc1CNc1cc(-c2ccccc2C(F)(F)F)ncn1	/	/	1.5µM*	1.3µM*
CCOC(=O)N1CCN(C(=O)CSc2nc3c(cnn3-c3ccccc3)c(=O)[nH]2)CC1	3%	-1%	23µM*	?
COc1ccc(CNC(=O)CN2N=C(c3ccc(Cl)cc3)CCC2=O)cc1	3%	1%	-35%	?
CCOC(=O)C1CCCN(Cc2ccc(OC)c(OCc3ccccc3)c2)C1 (stereo not drawn)	/	0%	0%	-20%
O=c1c2oc3ccccc3c2n(Cc2ccccc2F)c(=O)n1Cc1ccc2c(c1)OCO2	5%	25µM*	?	0%
CN(C)/C(=C\C(=O)c1ccccc1)C(=O)c1ccccc1	/	-2%	-7%	-2%
CN(Cc1ccccc1)C(=O)c1ccc(NC(=O)Cc2ccc(NC(=O)C3CCN(S(=O)(=O)c4cccc([N+](=O)[O-])c4)CC3)cc2)cc1	/	1%	?	13µM*
O=C1c2[nH]nc(-c3ccccc3O)c2C(c2cccc(OCc3ccccc3)c2)N1CCCO (stereo not drawn)	5%	-1%	?	?
CC/C(=C(/c1ccccc1)c1ccc(OCCN(C)C)cc1)c1ccccc1	14%	/	/	/
CCN1CCc2nc3sc(C(=O)Nc4cccnc4Cl)c(N)c3cc2C1	3%	-20%	?	?
CN1/C(=C\C(=O)C[n+]2ccc3ccccc3c2)C(C)(C)c2ccccc21	-3%	/	0.29µM*	0.65µM*
CCCC(C)C(=O)Nc1nc(C)c(-c2csc(Nc3cc(OC)ccc3OC)n2)s1 (stereo not drawn)	7%	-13%	6.5µM*	4.6µM*
Clc1ccccc1Cn1c(/C=C/c2ccco2)nc2ccccc21	6%	28µM*	?	?
CC(=O)N1CCc2cc(NC(=O)C3(C)CCN3Cc3ccccc3Cl)ccc21 (stereo not drawn)	/	1%	?	-20%
Clc1nc2ccccc2cc1/C=N/Nc1nc2ccccc2[nH]1	5%	/	15µM*	?
COC(=O)c1ccccc1NC(=S)N(Cc1ccc2c(c1)OCO2)Cc1cc2ccc(C)cc2[nH]c1=O	1%	-1%	?	?
Brc1ccc(OCCOCCOc2cccc3cccnc23)cc1	/	-6%	23µM*	?
Cc1nn(-c2ccccc2)c2c1CC(=O)Nc1ccccc1-2	/	2%	0.82µM*	0.65µM*
CCOC(=O)C1CCCN(C(=O)c2cc(Nc3ccc(OC)cc3OC)nc3ccccc23)C1 (stereo not drawn)	10%	1%	21µM*	16µM*
CCCCOc1ccccc1C1CC(=O)Nc2ccc3ccccc3c21 (stereo not drawn)	5%	-10%	6.5µM*	12µM*
Cc1c(C(C)C)c(=O)n(-c2ccc(S(=O)(=O)NC3CC3)cc2)n1C	5%	/	10µM*	-5%
COc1ccccc1NS(=O)(=O)c1ccc(Cl)c(NC(=O)C(C)N2C(=O)c3ccccc3C2=O)c1 (stereo not drawn)	-1%	0%	-13%	5%
CN(C)CCNC(=O)c1cccc(-c2cnc3c(NC=O)cc(/C=C/c4ccccc4)cn23)c1	/	5%	5.2µM*	3.7µM*
CNc1nc(Nc2ccc(C)c(Cl)c2)c2cnn(C)c2n1	/	-28%	15µM*	23µM*
COc1cc([C@@H]2CC=C(C(=O)O)[C@H](c3cccc(Cl)c3)N2S(=O)(=O)c2ccc(C)cc2)cc(OC)c1OC	-3%	-1%	8%	-8%
Cc1noc(C)c1C(=O)N1CCC1(C)C(=O)NS(=O)(=O)c1cccc(F)c1 (stereo not drawn)	/	-4%	2%	8%

Screening data deposited in PubChem by National Center for Advancing Translational Sciences (NCATS).
